Structures can show the parent of a compound that is named as a salt. Over roughly 1,500 compounds, “Excess HSA synergy score (sum over dose matrix of excess over highest single agent)” has its median near 43; the lowest 2% begin near -900. The entries come from a sample that favours the lowest values as a whole.
Test system: PEO-1
Test: Excess HSA synergy score (sum over dose matrix of excess over highest single agent) (score (summed % response)); higher = less synergy / more antagonism (negative = synergy)
Settings: 72 h, read-out: viability/apoptosis luminescence (CellTiter-Glo or Caspase3-Glo / not stated per table)
[1] = matrix design: 6x6, 5-fold dilutions (primary screen)

Compound | Excess HSA synergy score [1] | Excess HSA synergy score (matrix design: 10x10, 9-step dilutions (confirmatory))
Cc1ccc(C(=O)N(CCCN)[C@@H](c2nc3cc(Cl)ccc3c(=O)n2Cc2ccccc2)C(C)C)cc1 [Ispinesib] + CC[C@H](NC(=O)[C@H](C)NC)C(=O)N1C[C@@H](O)C[C@H]1Cc1c(-c2[nH]c3cc(F)ccc3c2C[C@@H]2C[C@H](O)CN2C(=O)[C@H](CC)NC(=O)[C@H](C)NC)[nH]c2cc(F)ccc12 [Birinapant] | -86.8 | –
CCS(=O)(=O)N1CC(CC#N)(n2cc(-c3ncnc4[nH]ccc34)cn2)C1 [Baricitinib] + CC[C@H](NC(=O)[C@H](C)NC)C(=O)N1C[C@@H](O)C[C@H]1Cc1c(-c2[nH]c3cc(F)ccc3c2C[C@@H]2C[C@H](O)CN2C(=O)[C@H](CC)NC(=O)[C@H](C)NC)[nH]c2cc(F)ccc12 [Birinapant] | 48.3 | –
COc1cc(F)c(C(C)C)cc1-c1ccc(C(F)(F)F)cc1CN1C(=O)O[C@H](c2cc(C(F)(F)F)cc(C(F)(F)F)c2)[C@@H]1C [Anacetrapib] + CC[C@H](NC(=O)[C@H](C)NC)C(=O)N1C[C@@H](O)C[C@H]1Cc1c(-c2[nH]c3cc(F)ccc3c2C[C@@H]2C[C@H](O)CN2C(=O)[C@H](CC)NC(=O)[C@H](C)NC)[nH]c2cc(F)ccc12 [Birinapant] | -71.8 | –
CCc1cc2c(cc1N1CCC(N3CCOCC3)CC1)C(C)(C)c1[nH]c3cc(C#N)ccc3c1C2=O + CC[C@H](NC(=O)[C@H](C)NC)C(=O)N1C[C@@H](O)C[C@H]1Cc1c(-c2[nH]c3cc(F)ccc3c2C[C@@H]2C[C@H](O)CN2C(=O)[C@H](CC)NC(=O)[C@H](C)NC)[nH]c2cc(F)ccc12 [Birinapant] | 183 | –
NC(=O)c1ccc(N(C(N)=O)c2c(F)cccc2F)nc1-c1ccc(F)cc1F + CC[C@H](NC(=O)[C@H](C)NC)C(=O)N1C[C@@H](O)C[C@H]1Cc1c(-c2[nH]c3cc(F)ccc3c2C[C@@H]2C[C@H](O)CN2C(=O)[C@H](CC)NC(=O)[C@H](C)NC)[nH]c2cc(F)ccc12 [Birinapant] | 69.1 | –
C[Se]CC[C@H](N)C(=O)O [L-selenomethionine] + CC[C@H](NC(=O)[C@H](C)NC)C(=O)N1C[C@@H](O)C[C@H]1Cc1c(-c2[nH]c3cc(F)ccc3c2C[C@@H]2C[C@H](O)CN2C(=O)[C@H](CC)NC(=O)[C@H](C)NC)[nH]c2cc(F)ccc12 [Birinapant] | 115 | –
NC(=O)Nc1cc(-c2cccc(F)c2)sc1C(=O)N[C@H]1CCCNC1 + CC[C@H](NC(=O)[C@H](C)NC)C(=O)N1C[C@@H](O)C[C@H]1Cc1c(-c2[nH]c3cc(F)ccc3c2C[C@@H]2C[C@H](O)CN2C(=O)[C@H](CC)NC(=O)[C@H](C)NC)[nH]c2cc(F)ccc12 [Birinapant] | 119 | –
CN(C)c1ccc(C(=C2C=CC(=[N+](C)C)C=C2)c2ccc(N(C)C)cc2)cc1 [Methylrosaniline chloride] + CC[C@H](NC(=O)[C@H](C)NC)C(=O)N1C[C@@H](O)C[C@H]1Cc1c(-c2[nH]c3cc(F)ccc3c2C[C@@H]2C[C@H](O)CN2C(=O)[C@H](CC)NC(=O)[C@H](C)NC)[nH]c2cc(F)ccc12 [Birinapant] | -147 | –
CCc1cc(-c2n[nH]c(C)c2-c2ccc3c(c2)OCCO3)c(O)cc1O + CC[C@H](NC(=O)[C@H](C)NC)C(=O)N1C[C@@H](O)C[C@H]1Cc1c(-c2[nH]c3cc(F)ccc3c2C[C@@H]2C[C@H](O)CN2C(=O)[C@H](CC)NC(=O)[C@H](C)NC)[nH]c2cc(F)ccc12 [Birinapant] | 405 | –
CC1(C)O[C@H]2CC(=O)OC[C@]23[C@H]2CC[C@@]4(C)[C@H](c5ccoc5)OC(=O)[C@H]5O[C@]54[C@]2(C)C(=O)C[C@@H]13 [Limonin] + CC[C@H](NC(=O)[C@H](C)NC)C(=O)N1C[C@@H](O)C[C@H]1Cc1c(-c2[nH]c3cc(F)ccc3c2C[C@@H]2C[C@H](O)CN2C(=O)[C@H](CC)NC(=O)[C@H](C)NC)[nH]c2cc(F)ccc12 [Birinapant] | 15.5 | –
Nc1nccc(-c2ccc3noc(-c4ccc(Cl)cc4)c3c2)n1 [Pim 1 Inhibitor 2] + CC[C@H](NC(=O)[C@H](C)NC)C(=O)N1C[C@@H](O)C[C@H]1Cc1c(-c2[nH]c3cc(F)ccc3c2C[C@@H]2C[C@H](O)CN2C(=O)[C@H](CC)NC(=O)[C@H](C)NC)[nH]c2cc(F)ccc12 [Birinapant] | 12.2 | –
CC(=O)O/N=C1/C(=C2/C(=O)Nc3cc(Br)ccc32)Nc2ccccc21 [6-Bromoindirubin-3'-acetoxime] + CC[C@H](NC(=O)[C@H](C)NC)C(=O)N1C[C@@H](O)C[C@H]1Cc1c(-c2[nH]c3cc(F)ccc3c2C[C@@H]2C[C@H](O)CN2C(=O)[C@H](CC)NC(=O)[C@H](C)NC)[nH]c2cc(F)ccc12 [Birinapant] | 131 | –
N#CC(c1ccnc(OCc2ccc(CN3CCOCC3)cc2)n1)c1nc2ccccc2s1 (centres undefined) + CC[C@H](NC(=O)[C@H](C)NC)C(=O)N1C[C@@H](O)C[C@H]1Cc1c(-c2[nH]c3cc(F)ccc3c2C[C@@H]2C[C@H](O)CN2C(=O)[C@H](CC)NC(=O)[C@H](C)NC)[nH]c2cc(F)ccc12 [Birinapant] | 104 | –
COc1cccc2c1C(=O)c1c(O)c3c(c(O)c1C2=O)C[C@@](O)(C(=O)CO)C[C@@H]3O[C@H]1C[C@H](N)[C@H](O)[C@H](C)O1 [Doxorubicin] + CC[C@H](NC(=O)[C@H](C)NC)C(=O)N1C[C@@H](O)C[C@H]1Cc1c(-c2[nH]c3cc(F)ccc3c2C[C@@H]2C[C@H](O)CN2C(=O)[C@H](CC)NC(=O)[C@H](C)NC)[nH]c2cc(F)ccc12 [Birinapant] | -136 | –
COc1cccc2c1C(=O)c1c(O)c3c(c(O)c1C2=O)C[C@@](O)(C(=O)CO)C[C@@H]3O[C@H]1C[C@H](N)[C@@H](O)[C@H](C)O1 [Epirubicin hydrochloride] + CC[C@H](NC(=O)[C@H](C)NC)C(=O)N1C[C@@H](O)C[C@H]1Cc1c(-c2[nH]c3cc(F)ccc3c2C[C@@H]2C[C@H](O)CN2C(=O)[C@H](CC)NC(=O)[C@H](C)NC)[nH]c2cc(F)ccc12 [Birinapant] | -93.1 | –
Cc1c[nH]c(/C=C2\C(=O)Nc3ccccc32)c1CCC(=O)O + CC[C@H](NC(=O)[C@H](C)NC)C(=O)N1C[C@@H](O)C[C@H]1Cc1c(-c2[nH]c3cc(F)ccc3c2C[C@@H]2C[C@H](O)CN2C(=O)[C@H](CC)NC(=O)[C@H](C)NC)[nH]c2cc(F)ccc12 [Birinapant] | 54.2 | –
COc1ccc(C2=N[C@@H](c3ccc(Cl)cc3)[C@@H](c3ccc(Cl)cc3)N2C(=O)N2CCNC(=O)C2)c(OC(C)C)c1 [Nutlin-3] + CC[C@H](NC(=O)[C@H](C)NC)C(=O)N1C[C@@H](O)C[C@H]1Cc1c(-c2[nH]c3cc(F)ccc3c2C[C@@H]2C[C@H](O)CN2C(=O)[C@H](CC)NC(=O)[C@H](C)NC)[nH]c2cc(F)ccc12 [Birinapant] | 264 | –
Cc1cccc(Nc2nc(-c3ccncc3)cs2)c1 + CC[C@H](NC(=O)[C@H](C)NC)C(=O)N1C[C@@H](O)C[C@H]1Cc1c(-c2[nH]c3cc(F)ccc3c2C[C@@H]2C[C@H](O)CN2C(=O)[C@H](CC)NC(=O)[C@H](C)NC)[nH]c2cc(F)ccc12 [Birinapant] | 69.4 | –
CC[C@@]1(O)C[C@H](O[C@H]2C[C@H](N(C)C)[C@H](O[C@H]3C[C@H](O)[C@H](O[C@H]4CCC(=O)[C@H](C)O4)[C@H](C)O3)[C@H](C)O2)c2c(cc3c(c2O)C(=O)c2c(O)cccc2C3=O)[C@H]1C(=O)OC [Aclarubicin] + CC[C@H](NC(=O)[C@H](C)NC)C(=O)N1C[C@@H](O)C[C@H]1Cc1c(-c2[nH]c3cc(F)ccc3c2C[C@@H]2C[C@H](O)CN2C(=O)[C@H](CC)NC(=O)[C@H](C)NC)[nH]c2cc(F)ccc12 [Birinapant] | -147 | -1130
COc1ccc(C(=O)CC2(O)C(=O)Nc3c(Cl)ccc(Cl)c32)cc1 (centres undefined) + CC[C@H](NC(=O)[C@H](C)NC)C(=O)N1C[C@@H](O)C[C@H]1Cc1c(-c2[nH]c3cc(F)ccc3c2C[C@@H]2C[C@H](O)CN2C(=O)[C@H](CC)NC(=O)[C@H](C)NC)[nH]c2cc(F)ccc12 [Birinapant] | 27 | –
C[C@@]12C[C@@]3(O)O[C@@H](O1)[C@]1(COC(=O)c4ccccc4)[C@H]3C[C@@]12O[C@@H]1O[C@H](CO)[C@@H](O)[C@H](O)[C@H]1O [Paeoniflorin] + CC[C@H](NC(=O)[C@H](C)NC)C(=O)N1C[C@@H](O)C[C@H]1Cc1c(-c2[nH]c3cc(F)ccc3c2C[C@@H]2C[C@H](O)CN2C(=O)[C@H](CC)NC(=O)[C@H](C)NC)[nH]c2cc(F)ccc12 [Birinapant] | 211 | –
C=CCNc1c(O)cc2c(O)c1C[C@@H](C)C[C@H](OC)[C@H](O)[C@@H](C)/C=C(\C)[C@H](OC(N)=O)[C@@H](OC)/C=C\C=C(/C)C(=O)N2 [Retaspimycin] + CC[C@H](NC(=O)[C@H](C)NC)C(=O)N1C[C@@H](O)C[C@H]1Cc1c(-c2[nH]c3cc(F)ccc3c2C[C@@H]2C[C@H](O)CN2C(=O)[C@H](CC)NC(=O)[C@H](C)NC)[nH]c2cc(F)ccc12 [Birinapant] | -10.7 | –
Cn1cnc(N)c2ncnc1-2 [3-Methyladenine] + CC[C@H](NC(=O)[C@H](C)NC)C(=O)N1C[C@@H](O)C[C@H]1Cc1c(-c2[nH]c3cc(F)ccc3c2C[C@@H]2C[C@H](O)CN2C(=O)[C@H](CC)NC(=O)[C@H](C)NC)[nH]c2cc(F)ccc12 [Birinapant] | 238 | –

— the supplement of paper PMC7765376
